Results: the supplement of paper PMC6522484
± gives the standard deviation of the averaged measurements.

Legend:
DLD1 [1] = test: cell viability (CellTiter-Glo) relative to plate median (fraction of plate median); higher = more viable cells; details: 5 µM; treatment time 24 h; reporter: 7TFP
Method in brief: (§1)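 Library compounds were added at a final concentration of 5 µM for 24 h to colorectal cancer cells stably transduced with a lentiviral TCF/Wnt firefly luciferase reporter. Reported values are firefly luciferase or CellTiterGlo luminescence, normalised per well to the plate median. Each value averages two independent replicates.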

HCT116 = test: as above; details: 5 µM; treatment time 24 h; reporter: TCF4/Wnt
Method in brief: as §1

SW480 [2] = test: as above; details: 5 µM; treatment time 24 h; reporter: 7TFP
Method in brief: as §1

DLD1 [3] = test: TCF/Wnt firefly luciferase reporter signal relative to plate median (fraction of plate median); higher = higher Wnt reporter signal; details: 5 µM; treatment time 24 h; reporter: 7TFP
Method in brief: as §1

SW480 [4] = test: as above; details: 5 µM; treatment time 24 h; reporter: 7TFP
Method in brief: as §1

Row | SMILES | cell viability (DLD1 [1]) | cell viability (HCT116) | cell viability (SW480 [2]) | TCF/Wnt firefly luciferase reporter signal (DLD1 [3]) | TCF/Wnt firefly luciferase reporter signal (SW480 [4])
1 | CC(=O)c1c2c(c(C)n1-c1ccccc1C(=O)O)C(=O)c1c(O)cccc1C2=O [Bhimamycin D] | 1.02 ± 0.048 | 0.863 ± 0.025 | 0.969 ± 0.072 | 1.05 ± 0.11 | 1.08 ± 0.042
2 | NC[C@H](O)c1ccc(O)c(O)c1 | 1.02 ± 0.035 | 0.95 ± 0.071 | 1.005 ± 0.0071 | 0.962 ± 0.069 | 0.9835 ± 0.0078
3 | CCOc1nc2cccc(C(=O)OC(C)OC(=O)OC3CCCCC3)c2n1Cc1ccc(-c2ccccc2-c2nn[nH]n2)cc1 (stereo not given) | 0.864 ± 0.052 | 0.959 ± 0.042 | 1.045 ± 0.0071 | 1.06 ± 0.2 | 1.07 ± 0.064
4 | C[C@H]1C(=O)CC[C@@H]2[C@]1(C)CC[C@H]1[C@@]2(C)CC[C@@]2(C)[C@@H]3CC(C)(C)CC[C@]3(C)CC[C@]12C | 1.04 ± 0.014 | 0.983 ± 0.052 | 0.9995 ± 0.00071 | 0.95 ± 0.042 | 0.88 ± 0.09
5 | COC1=CC(=O)c2c(O)c3c(c(O)c2C1=O)OC1(Oc2c(cc4cc(C)oc(=O)c4c2O)C2OC21)C3O (stereo not given) [Griseorhodin A] | 1.09 ± 0.11 | 1.01 ± 0.04 | 1.05 ± 0.021 | 0.925 ± 0.057 | 1.01 ± 0.014
6 | C=C(CC[C@@H](C(=O)O)[C@H]1CC[C@@]2(C)C3=C(CC[C@]12C)[C@@]1(C)CC[C@H](O)C(C)(C)[C@@H]1CC3)C(C)C [Eburicoic acid] | 0.994 ± 0.052 | 0.923 ± 0.15 | 1.01 ± 0.03 | 0.878 ± 0.023 | 0.983 ± 0.013
7 | C[C@H]1COc2c(N3CCN(C)CC3)c(F)cc3c(=O)c(C(=O)O)cn1c23 | 0.891 ± 0.025 | 0.966 ± 0.04 | 0.984 ± 0.023 | 0.996 ± 0.049 | 1.04 ± 0.093
8 | Cc1cc(=O)oc2cc(O)cc(O)c12 | 1.05 ± 0.042 | 1.11 ± 0.11 | 1 ± 0.053 | 0.888 ± 0.12 | 0.975 ± 0.12
9 | C=C1C(=O)C[C@@H]2[C@@H]3CC[C@@H](C(=O)O)[C@@]12CC3(C)C [Terrecyclic Acid A] | 0.873 ± 0.051 | 0.919 ± 0.047 | 0.974 ± 0.022 | 0.957 ± 0.1 | 0.961 ± 0.044
10 | CC(=O)O[C@H]1C[C@@H](OC(C)=O)C(C)(C)C2CC(=O)[C@]3(C)C(CC[C@@]4(C)[C@H](c5ccoc5)OC(=O)[C@H]5O[C@]543)[C@]21C (stereo not given in full) | 0.983 ± 0.0099 | 0.998 ± 0.046 | 1.02 ± 0.076 | 1.06 ± 0.11 | 1.03 ± 0.028
11 | CCCCCC(=O)O[C@]1(C(C)=O)CC[C@H]2[C@@H]3CCC4=CC(=O)CC[C@]4(C)[C@H]3CC[C@@]21C | 0.993 ± 0.0099 | 1.04 ± 0.057 | 0.972 ± 0.018 | 0.979 ± 0.087 | 1.04 ± 0.021
12 | CCCCCCCCCc1ccc(OCCOCCOCCOCCOCCOCCOCCOCCOCCO)cc1 | 0.985 ± 0.064 | 0.947 ± 0.036 | 0.998 ± 0.032 | 1 ± 0.18 | 0.904 ± 0.088
13 | c1ccc2c(c1)CN1CCCC1=N2 | 1.03 ± 0.028 | 1.09 ± 0.24 | 0.998 ± 0.032 | 0.935 ± 0.15 | 0.944 ± 0.064
14 | CCN1CCN(c2cc3c(cc2F)c(=O)c(C(=O)O)cn3C2CC2)CC1 | 1.01 ± 0.05 | 0.907 ± 0.038 | 0.921 ± 0.03 | 1.05 ± 0.074 | 0.9395 ± 0.005
15 | CC(C)c1ccc2c(c1)CC[C@H]1[C@](C)(CN)CCC[C@]21C | 1.04 ± 0.028 | 1.07 ± 0.092 | 1.06 ± 0.028 | 1.18 ± 0.071 | 1.03 ± 0.13
16 | CCN(CC)CCNC(=O)COc1ccc(OC)cc1 | 0.875 ± 0.03 | 0.928 ± 0.035 | 0.973 ± 0.038 | 1.09 ± 0.064 | 1.02 ± 0.029
17 | C[C@H]1c2cccc(O)c2C(=O)C2=C(O)[C@]3(O)C(=O)C(C(N)=O)=C(O)[C@@H](N(C)C)[C@@H]3[C@@H](O)[C@@H]21 | 0.942 ± 0.096 | 0.964 ± 0.033 | 0.975 ± 0.0028 | 0.967 ± 0.23 | 1.03 ± 0.18
18 | O=C(NC(Cc1cc(=O)[nH]c2ccccc12)C(=O)O)c1ccc(Cl)cc1 (stereo not given) | 0.93 ± 0.0071 | 0.975 ± 0.026 | 0.931 ± 0.024 | 0.909 ± 0.064 | 0.818 ± 0.069
19 | C[C@H]1[C@H](C)CC[C@]2(C(=O)O)CC[C@]3(C)C(=CC[C@@H]4[C@@]5(C)CC[C@H](O)C(C)(C)[C@@H]5CC[C@]43C)[C@H]12 | 0.978 ± 0.014 | 1.04 ± 0.014 | 1.03 ± 0.021 | 1.07 ± 0.057 | 1.06 ± 0.014
20 | CCCCS(=N)(=O)CCC(N)C(=O)O (stereo not given) | 1.04 ± 0.021 | 0.948 ± 0.22 | 1.08 ± 0.014 | 1.05 ± 0.028 | 1.03 ± 0.11
21 | CCOC(=O)C(C)(C)Oc1ccc(Cl)cc1 | 1.01 ± 0.021 | 0.981 ± 0.0071 | 0.971 ± 0.055 | 1.24 ± 0.021 | 1.04 ± 0.035
22 | CCOC(=O)NNc1nncc2ccccc12 | 0.981 ± 0.07 | 1.01 ± 0.014 | 0.981 ± 0.056 | 0.85 ± 0.045 | 0.784 ± 0.069
23 | CC1=C(C(=O)O)N2C(=O)[C@@H](NC(=O)[C@H](N)c3ccc(O)cc3)[C@H]2SC1 | 0.977 ± 0.016 | 0.956 ± 0.063 | 0.949 ± 0.086 | 0.907 ± 0.14 | 0.918 ± 0.13
24 | O=c1cc(-c2cccc(O)c2)oc2ccc(O)cc12 | 1.05 ± 0.09 | 0.98 ± 0.0057 | 1 ± 0.036 | 1.19 ± 0.16 | 1.19 ± 0.14
25 | Cc1cc(-n2c(=O)[nH]c(=O)n(C)c2=O)ccc1Oc1ccc(SC(F)(F)F)cc1 | 0.946 ± 0.052 | 1 ± 0.023 | 0.952 ± 0.016 | 0.926 ± 0.013 | 1.04 ± 0.06
26 | CC1(C)S[C@@H]2[C@H](NC(=O)COc3ccccc3)C(=O)N2[C@H]1C(=O)O | 1.09 ± 0.021 | 1.05 | 1.01 ± 0.023 | 1.1 ± 0.028 | 1.08 ± 0.05
27 | O=C(O)c1c2ccccc2cc2ccccc12 | 0.959 ± 0.043 | 1.02 ± 0.13 | 1.01 ± 0.052 | 0.934 ± 0.064 | 0.872 ± 0.073
28 | Cc1nc(C)c(Cl)c(O)c1Cl | 1.1 ± 0.099 | 1.03 ± 0.11 | 1.004 ± 0.0085 | 0.99 ± 0.029 | 0.917 ± 0.059
29 | Cc1ccnc(NS(=O)(=O)c2ccc(N)cc2)n1 | 0.968 ± 0.059 | 0.974 ± 0.052 | 0.953 ± 0.04 | 0.924 ± 0.019 | 0.929 ± 0.1
30 | CC(=O)c1cc2c(cc1O)OC(C)(C)C=C2 | 1.09 ± 0.099 | 1 ± 0.011 | 1.03 ± 0.014 | 0.99 ± 0.057 | 1.01 ± 0.023
